# ChEMBL document CHEMBL3433997, “St. Jude Leishmania screening dataset” (2016)
# What was measured:
# Format in all cases: functional
# [1] = biological target: Solute carrier family 2, facilitated glucose transporter member 1 (Homo sapiens) (UniProt P11166); experiment: ST_JUDE_LEISH: Cytotoxicity at 2uM final concentration against transgenic Leishmania Mexicana promastigotes LmGLUT1 that are glucose transport deficient and complemented with the human glucose transporter GLUT1. Activity is measured by DNA content using SYBR green in vitro
# [2] = biological target: Hexose transporter 1 (Plasmodium falciparum) (UniProt O97467); experiment: ST_JUDE_LEISH: Cytotoxicity at 2uM final concentration against transgenic Leishmania Mexicana promastigotes LmPfHT that are glucose transport deficient and complemented with the Plasmodium falciparum hexose transporter. Activity is measured by DNA content using SYBR green in vitro
# [3] = biological target: Glucose transporter (Leishmania mexicana) (UniProt O61059); experiment: ST_JUDE_LEISH: Cytotoxicity at 2uM final concentration against transgenic Leishmania Mexicana promastigotes LmGT2 that are glucose transport deficient and complemented with the L. Mexicana glucose transporter 2. Activity is measured by DNA content using SYBR green in vitro
# Solute carrier family 2, facilitated glucose transporter member 1 (Homo sapiens), sequence (P11166 whole entry): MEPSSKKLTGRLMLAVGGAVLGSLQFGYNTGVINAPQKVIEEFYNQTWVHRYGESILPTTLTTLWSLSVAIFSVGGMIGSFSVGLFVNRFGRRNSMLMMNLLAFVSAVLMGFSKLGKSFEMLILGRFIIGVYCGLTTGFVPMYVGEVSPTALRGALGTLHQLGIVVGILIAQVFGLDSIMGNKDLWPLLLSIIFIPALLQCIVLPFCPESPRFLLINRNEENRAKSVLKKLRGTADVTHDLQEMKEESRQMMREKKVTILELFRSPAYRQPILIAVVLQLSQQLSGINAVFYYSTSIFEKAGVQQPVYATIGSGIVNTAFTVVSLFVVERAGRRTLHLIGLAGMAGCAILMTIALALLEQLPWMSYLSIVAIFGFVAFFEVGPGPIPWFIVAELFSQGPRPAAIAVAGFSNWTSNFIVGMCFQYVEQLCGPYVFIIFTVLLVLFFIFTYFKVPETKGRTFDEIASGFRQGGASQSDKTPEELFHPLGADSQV
SMILES,inhibition [1],inhibition [2],inhibition [3]
C(=N\Nc1nccc2sc(-c3cccnc3)cc12)/c1ccncc1,5.3%,5.29%,1.98%
O=C(Nc1ccc(Br)cc1)Nc1ccc(Cn2ncc(N3CCCNCC3)c(Cl)c2=O)cc1,-2.08%,0.01%,2.81%
c1ccc(-n2ncc(CNCc3ccc(-c4cccc(-c5nc6ccccc6[nH]5)c4)cc3)n2)cc1,1.76%,1.26%,-2.38%
CCn1c(-c2nonc2N)nc2c(-c3ccccc3)ncc(OCCCNCCCN3CCOCC3)c21,2.58%,1.32%,0.55%
COc1cc2c(c(OC)c1[N+](=O)[O-])C=CC1(O2)N(C)c2ccc([N+](=O)[O-])cc2C1(C)C (configuration not stated),4.19%,0.99%,1.36%
O=C(/C=C/c1ccc(Cl)c(Cl)c1)NCCCCCN1CCC(NC(=S)Nc2ccc(Cl)cc2)CC1,9.42%,8.02%,6.39%
COc1ccc2nccc([C@@H](O)CN3CCC(NCc4cc5ccc(C#N)cc5[nH]4)CC3)c2c1,13.5%,12.8%,9.02%
CO/C(=C\C=C\c1cc2cc(Cl)c(Cl)cc2[nH]1)C(=O)NCCCN1CCN(c2ccc(OC)cc2)CC1,2.11%,2.47%,1.28%
Cc1cccc(Nc2nc(NCCCCN)nc3cc[nH]c(=O)c23)c1,6.92%,6.97%,4.49%
CN1CCCN(Cc2cccc(-c3cccc(NC(=O)c4ccc(C#N)cc4)c3)c2)CC1,11%,7.28%,6.98%
CN(C)Cc1ccc(-c2ccc3c(Nc4ccc(Oc5ccccc5)cc4)ccnc3c2)o1,0.83%,0.83%,2.26%
COc1ccccc1CNC(=O)c1cc(OC)c(OC)cc1NC(=O)c1cccs1,10.5%,6%,4.4%
Cc1ccc2c(NC(=O)Nc3ccc(N(C)C)cc3)cc(C)nc2c1,5.9%,5.56%,6.28%
CC(=O)Nc1ccc(C(=O)Nc2cccc(-c3csc(-c4nc5ccccc5[nH]4)c3)c2)cn1,0.54%,1.56%,-0.51%
Cc1ccc(C(C)C)cc1CON1C(=N)N=C(N)NC1(C)C,11.2%,10.7%,10.9%
O=C(Nc1cccc(CN2CCCN(Cc3ccc4c(c3)OCO4)CC2)c1)c1ccc(-c2ccccc2)cc1,4.21%,3.52%,0.89%
COc1ccc(CNCc2ccc(F)cc2)cc1-c1ccc(S(=O)(=O)NCCN2CCCC2)cc1,7.44%,6.73%,5.24%
CCc1cn2c3c(cc(C(=O)N[C@@H](Cc4ccccc4)[C@H](O)CNC(C)(C)c4cccc(OC)c4)cc13)N(C)S(=O)(=O)C2,1.01%,1.91%,0.96%
COc1cc(NC(=O)/C=C/c2ccc(-c3ccccc3)cc2)ccc1OCCN(C(C)C)C(C)C,60.5%,55.8%,23.4%
CCNc1cc(C(=O)N[C@@H](Cc2ccccc2)[C@H](O)CNC2CCCC2)cc(N2CCCC2=O)c1,3.87%,3.77%,3.46%
CC[C@H](N/C(=N\c1cccc(Cl)c1Cl)Nc1ccc(C#N)cc1O)c1ccccc1,7.88%,9.4%,6.46%
CC(C)NCc1ccc(-c2cccc(-c3nc4cc(F)ccc4[nH]3)c2)cc1,-1.78%,0.53%,-0.69%
Cn1c(CN2CCC(N3CCc4cc(NC(=O)c5ccco5)ccc43)C2)cc2ccccc21 (configuration not stated),5.51%,4.84%,5.36%
CC(=O)Nc1nc(C(=O)Nc2ccc(-c3ccc(-c4nc5cc(F)ccc5[nH]4)cc3)cc2)cs1,2.38%,-2.61%,-1.02%
COc1ccccc1C(C)NCC(=O)Nc1ccccc1Sc1ccccc1 (configuration not stated),0.18%,0.01%,1.44%

SMILES,inhibition [1],inhibition [2],inhibition [3]
O=C(NC1CC1)c1ccc(Cn2c(SCc3cccc(Cl)c3)nc3ccccc3c2=O)cc1,0.42%,-0.54%,-1.07%
CN(Cc1ccncc1)C(Cc1ccccc1)C1CCN(Cc2ccc(O)c(Cl)c2)CC1 (configuration not stated),1.88%,2.51%,-0.31%
O=C(/C=C/c1ccc(Cl)c(Cl)c1)NCC[C@@H]1C[C@H]1CCN1CCC(c2c[nH]c3ccccc23)CC1,9.6%,8.4%,6.24%
CCCCC(=O)Nc1nc2ccc([N+](=O)[O-])cc2s1,1.98%,2.81%,-0.58%
CCCCCCCN1CC[C@@H](CCCc2ccnc3ccc(OCCC4CCNCC4)cc23)[C@@H](CC)C1,7.73%,7.46%,6.53%
CCN(CC)CCN(Cc1ccc(-c2ccc(C(F)(F)F)cc2)cc1)C(=O)Cn1c(CCc2ccc(F)cc2)nc(=O)c2sccc21,2.57%,1.22%,2.92%
CCCCCN1CCCN(Cc2cccc(NC(=O)c3ccc(Cl)c(Cl)c3)c2)CC1,-3.68%,0.02%,2.58%
COc1c(C2CCN(CCCCNC(=O)c3ccc(-c4ccc(Cl)cc4)c(OCCN(C)C)c3)CC2)ccc2c1CCCC2,9.22%,14.4%,18.8%
COc1cccc2cc(C(=O)N[C@@H](CC(C)C)C(=O)Nc3cc(F)ccc3Br)oc12,1.51%,0.34%,0.22%
CCCCNC(=O)[C@H](Cc1ccccc1)NC(=O)c1ccc(O)c(-c2ccc(Cl)c(Cl)c2)c1,6.46%,2.06%,3.71%
COc1ccc(NC(=O)NC2CCN(CCCOc3ccnc4cc(Cl)ccc34)C2)cc1OC (configuration not stated),-0.88%,-0.13%,-0.69%
Cc1ccc(Cl)cc1NC(=O)c1c(-c2ccccc2Cl)noc1C,-0.47%,-1.54%,-0.61%
CN(CCON1C(=N)N=C(N)NC1(C)C)c1ccccc1,-0.49%,0.33%,0.35%
COc1ccc(CCNc2nc(NCCc3cnc[nH]3)nc(NCc3cccc4ccccc34)n2)cc1OC,7.46%,10.1%,4.1%
COc1ccc2ncc(F)c(CCN3CC[C@@H](CNCc4cc(C)c5c(c4)OCCO5)C3)c2n1,7.09%,8.46%,5.39%
COc1cccc(NC(=O)NC2CCN(CCCCCNC(=O)/C=C/c3ccc(Cl)c(Cl)c3)CC2)c1,0.13%,0.47%,3.52%
CC(C)CCn1c(Sc2ccc(C#N)c([N+](=O)[O-])c2)nnc1-c1ccc(N(C)C)cc1,0.76%,0.92%,0.35%
COc1cc(F)c2ncc(Cl)c(CCN3CCC(NCc4ccc5c(n4)NC(=O)CO5)CC3)c2c1,3.28%,4.15%,-1.5%
c1ccc(Oc2ccc(Nc3ccnc4cc(-c5ccc(CN6CCCCC6)o5)ccc34)cc2)nc1,-2.19%,-1.27%,0.73%
Cc1cc(N)c2cc(NC(=O)c3cccc(C(=O)Nc4ccc5nc(C)cc(N)c5c4)c3)ccc2n1,-0.38%,2.01%,-2.06%
O=C(Nc1ccccc1Br)c1cn(-c2ccccc2)nc1-c1cccc([N+](=O)[O-])c1,10.6%,10.4%,8.93%
O=C(OCc1ccccn1)c1nc2ccccc2[nH]1,0.81%,2.57%,0.92%
COc1ccc(NC(C)C(=O)Nc2ccc(Br)cc2)cc1S(=O)(=O)N1CCCCC1 (configuration not stated),-1%,1.34%,1.93%
Cc1cccc2nc(-c3ccc(-c4ccc(CNC(C)C)cc4)cc3)[nH]c12,21.6%,25.1%,15.7%
